High-throughput results deposited in PubChem BioAssay by National Center for Advancing Translational Sciences (NCATS).
TGFb inhibitor = blocks TGF-b signaling | HepG2 CAGA-GFP TGF-b/SMAD3 reporter, GFP fluorescence, 18 h; TGF-beta stimulated, 500 pg/mL final | Potency, µM (doses to about 46.1 µM), without a hit: top-dose activity, negative = inhibition, most hits filed as inhibitors | 410,000 compounds, 1.2% hits; also: % is scaled to controls: 0 for no effect and ±100 for the full control effect; nearly all actives have a fitted effect of over 65% in size
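HEPG2 CAGA-GFP reporter cells (1000/well, DMEM with 1% FBS) received compounds, then recombinant TGF-beta at 500 pg/mL final for 18 hours at 37 degrees C. Per-cell GFP summed per well was normalised to unstimulated and stimulated DMSO controls before curve fitting.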
HT1080NT lethal = kills 2HG-producing HT-1080-NT fibrosarcoma cells; HT-1080-NT fibrosarcoma viability, CellTiter-Glo ATP luminescence, 48 h; Potency, µM (series often up to 46.1 µM), for inactives: at the highest dose activity, negative = less viability, hits mostly cytotoxic; 360,000 compounds, 1.6% hits; AID 686970;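 also: NT is the 2HG producing partner of a matched IDH1 knockdown line; 0% = DMSO-treated cells and -100% = media-only wells without cells; nearly all actives have a fitted effect of over 55% in size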
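Read-out is CellTiter-Glo luminescence after 10 minutes at room temperature, following 48 hours' compound treatment of HT-1080-NT cells (750 cells/well, RPMI, 5% FBS, 37 degrees C).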
DT40 TDP1 no CPT = qHTS for Inhibitors of human tyrosyl-DNA phosphodiesterase 1 (TDP1): qHTS in cells in absence of CPT; DT40 Tdp1-/- hTDP1 cells, no CPT, ATP luminescence, 48 h; 420,000 compounds, 15% hits; AID 686978, 2013; Potency, µM (titrated, usually from 46.2 µM), inactives show top-dose activity change, negative = growth inhibition, most hits filed as inhibitors; also: % is scaled to controls: 0 for no effect and ±100 for the full control effect; nearly all actives have a fitted effect of over 55% in size
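Stably hTDP1-transfected Tdp1-null chicken DT40 cells were treated with library compounds minus camptothecin and grown for at least 48 hr at 37 °C, after which cellular ATP was quantified by luminescence.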
HT1080 IDH1KD tx = toxicity to HT-1080 IDH1 knockdown cells (counter line); HT-1080 IDH1 knockdown viability, ATP luminescence, 48 h; Potency, µM (titrated, usually from 46.1 µM), for the others: at the top dose activity, negative = toxicity, most hits filed as cytotoxic; 360,000 compounds, 2% hits;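 also: 0% = DMSO wells and -100% = cell-free medium wells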
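Cytotoxicity counter-line: IDH1KD HT-1080, 48 h, CellTiter-Glo. Curves classed by r2, magnitude and activity.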
HepG2 viability = HepG2 cytotoxicity, counter-screen for TGF-b inhibitors; AID 588856; HepG2 CAGA-GFP viability, ATP luminescence, 18 h; Potency, µM (top dose mostly 46.1 µM), for inactives: top-dose activity change, negative = cytotoxicity, usual class: cytotoxic; 410,000 compounds, 0.76% hits
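HepG2 CAGA-GFP cells (1000/well, DMEM with 1% FBS) received compound, then TGF-beta at 500 pg/mL final, and were incubated 18 hours at 37 degrees C. Viability was read by CellTiter-Glo luminescence. Media-only wells were set as complete cell-killing and DMSO as no toxicity.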
TDP1 cell CPT = DT40-hTDP1 cell growth loss with CPT | Potency, µM (doses to about 46.2 µM), for inactives: top-dose activity change, negative = growth inhibition, most hits filed as inhibitors | 420,000 compounds, 12% hits | chicken DT40 Tdp1-/-;hTDP1 cells + 20 nM CPT, ATP luminescence, 48 h; also: % is scaled to controls: 0 for no effect and ±100 for the full control effect; nearly all actives have a fitted effect of over 55% in size
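Chicken DT40 Tdp1-/- cells complemented with human TDP1, 400 cells/well, exposed to compounds plus 20 nM camptothecin for at least 48 h at 37 C; viability read as ATP content by CellTiter-Glo luminescence.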
Numbers without * were called inactive; ? = inconclusive; nt = no result shown. A selection: hits, their analogues and other compounds. The true share with any hit is near 17%. Calls follow the shape of the dose curve; as a rule, active = well fitted curve in the direction sought with a large enough effect; inconclusive = small, poorly fitted or top-dose-only effect, or another doubt; inactive = no such curve, though single readings can be large; an effect the other way counts as inactive or inconclusive. Potency is read from the fitted curve at half-maximal effect.

SMILES | TGFb inhibitor | HT1080NT lethal | DT40 TDP1 no CPT | HT1080 IDH1KD tx | HepG2 viability | TDP1 cell CPT
COc1cc(SC)ccc1C(=O)Nc1ccc(OCC(=O)N2CCOCC2)cc1 | -2% | -8% | ? | 0% | -12% | -7%
COc1ccc(C2Nc3ccc(NC(=O)CO)cc3C(=O)N2Cc2cccc(Cl)c2)cc1COc1ccc(NC(C)=O)cc1 (stereo not drawn) | nt | ? | 11µM* | ? | nt | ?
CCCc1cc(=O)n2[nH]c(Cc3ccccc3)nc2n1 | -27% | 5% | ? | 8% | -20% | -11%
Cc1cc(C(=O)CSc2nnc(N)s2)c(C)n1CCc1ccc(F)cc1 | -6% | -1% | -29% | -3% | -31% | ?
CCN1C(=O)[C@H]2[C@@H](c3ccc(C)cc3)N3C(=O)N(c4ccccc4)C(=O)[C@@]3(C)[C@H]2C1=O | -19% | 0% | 2% | 0% | -9% | 14%
O=C(COc1ccc(F)cc1Cl)Nc1cc(S(=O)(=O)N2CCOCC2)ccc1N1CCCCC1 | -24% | -4% | ? | -20% | 2% | ?
CCc1nc2c(OCc3ccc(F)c(F)c3)cccn2c1N(C)C(=O)c1ccncc1 | 5% | -3% | -27% | 11% | 5% | -10%
C[C@H](CO)N1C[C@H](C)[C@@H](CN(C)S(=O)(=O)c2cn(C)cn2)Oc2ccc(NC(=O)NC3CCCCC3)cc2C1=O | 4% | 8% | -1% | 6% | -1% | 3%
O=C(Cn1c(=O)n(-c2ccccc2)c(=O)c2ccc(C(=O)NCc3ccc4c(c3)OCO4)cc21)Nc1ccc(Br)cc1F | 2% | nt | 15µM* | nt | -12% | ?
CCCCCCSc1ccc([C@@H]2[C@@H]3C(=O)N(C)C(=O)[C@@H]3[C@]3(C(=O)OC)CCCCN23)cc1 | ? | ? | 26µM* | ? | -5% | 9.2µM*
CCOc1ccc(-c2cc(C(=O)NC3CCCCC3)[nH]n2)c(C)c1 | 2% | 29% | -22% | 0% | -19% | -28%
CCCn1nc(C(=O)NCC(C)(C)N2CCOCC2)c2ccccc2c1=O | -1% | 11% | -15% | 7% | -14% | -21%
Cc1cn(CCOc2ccc(Cl)cc2)c(=O)[nH]c1=O | ? | 1% | -1% | 14% | 2% | 11%
CC(C)C(=O)Nc1ccc(Sc2ccc(F)cc2)cc1 | 22% | 2% | 16µM* | -4% | -3% | 16µM*
Cn1c(=N)n(CC(=O)c2ccc(Cl)c(Cl)c2)c2ccccc21 | 8% | -8% | 16µM* | -7% | -8% | 13µM*
COc1ccc(C2(CNC(=O)c3cccc([N+](=O)[O-])c3)CCOCC2)cc1OC | 12% | 2% | ? | -2% | -6% | ?
Cc1ccc(C(C)C)cc1OCCn1cncn1 | -12% | 7% | 5% | 15% | -3% | 11%
O=C(c1ccco1)N1CCN(c2ncnc3scc(-c4ccccc4)c23)CC1 | 0% | 7.3µM* | 16µM* | 10µM* | -28% | 16µM*
CC(=O)N1CCOc2cc(S(=O)(=O)Nc3c(C)cccc3C(C)C)c(Cl)cc21 | -29% | nt | ? | nt | -29% | ?
Cc1ccc(NC(=O)C2C3C=CC4(O3)C2C(=O)N(CCCN2CCCCC2)C4C(=O)NC2CCCCC2)cc1C (stereo not drawn) | -2% | -9% | -1% | -7% | 3% | 0%
O=C(NCCN1CCN(c2ccccc2)CC1)Nc1cccc(Br)c1 | -10% | ? | 29µM* | 0% | -38% | ?
Cn1nnnc1SCC(=O)Nc1cc(S(=O)(=O)N2CCCC2)ccc1Cl | -25% | 4% | 0% | 6% | -3% | 9%
CCC(CO)N=CC1=C(O)CC(c2ccccc2)CC1=O (stereo not drawn) | -4% | 5% | -2% | 16% | -9% | 21%
CCn1c(SC(C)C(=O)OC)nnc1-c1c[nH]c2ccccc12 (stereo not drawn) | 0% | -2% | 23µM* | 1% | -15% | ?
N#CSC(c1ccccc1)c1nc2ccccc2[nH]c1=O (stereo not drawn) | ? | ? | 26µM* | ? | -74% | 6.5µM*
SMILES | TGFb inhibitor | HT1080NT lethal | DT40 TDP1 no CPT | HT1080 IDH1KD tx | HepG2 viability | TDP1 cell CPT
CCOc1ccc(-n2c(SCC(=O)N3CCCC3)nc3c([nH]c4ccccc43)c2=O)cc1 | -13% | nt | -5% | nt | 1% | -7%
Clc1ccc(Cn2ncc3c(N4CCN(c5ccccc5)CC4)ncnc32)cc1 | ? | ? | 23µM* | 0% | -16% | 23µM*
CCOC(=O)c1c(NC(=O)c2cc3n(n2)C(C(F)(F)F)CC(c2cccs2)N3)sc(C)c1C (stereo not drawn) | 2% | 2% | 6.5µM* | 8% | -15% | 5.2µM*
Cc1cc(Cl)nc2nc(Cl)ccc12 | 41% | nt | 5.6µM* | nt | 11% | ?
CCCOc1ccc2ccccc2c1/C=N/n1c(C)nnc1-n1nc(C)cc1C | ? | ? | 3.3µM* | 4.1µM* | -38% | 3.3µM*
Cc1cc(O)c(C(=O)c2cnc3c(c2)COc2ccccc2-3)cc1Cl | 2% | nt | ? | nt | 4% | ?
Cc1cc(OCC(=O)NC(C)c2ccccc2)ccc1[N+](=O)[O-] (stereo not drawn) | -11% | -5% | 16µM* | ? | -12% | 18µM*
O=C(Cn1c(=O)[nH]c2ccsc2c1=O)N1CCN(c2ccc(F)cc2)CC1 | -1% | -13% | ? | -11% | -12% | -24%
O=S(=O)(NCCC1=CCCCC1)c1cccc(S(=O)(=O)N2CCOCC2)c1 | -1% | -26% | 5.8µM* | ? | -85% | 5.2µM*
Cn1ccc2cc(S(=O)(=O)N3CCCC(C(=O)NCc4ccccc4)C3)ccc21 (stereo not drawn) | -10% | nt | 6% | nt | -6% | -28%
CS(=O)(=O)c1cc(N2CCOCC2)ccc1CNC[C@H]1O[C@@H](n2cnc3c(=O)[nH]c(N)nc32)[C@H](O)[C@@H]1O | 4% | 8% | 32% | 12% | -4% | 9%
Clc1ccccc1-c1cc(NCc2cccnc2)ncn1 | nt | nt | -20% | nt | nt | 0%
Cc1csc(SCC(=O)Nc2ccc(S(=O)(=O)N3CCCC3)cc2)n1 | 2% | -5% | -20% | -12% | 1% | 18µM*
CC(C)C[C@H]1CN(CCCC[C@H]2CNC(=O)C(=O)N2CCc2ccccc2)C(=O)C(=O)N1Cc1ccccc1 | nt | 1% | ? | 1% | nt | -22%
